# Test results as given in the supplement of paper PMC6555819.
# Columns and labels:
# Test in all cases: PBM binding z-score (relative to random genomic background probes); higher = stronger binding; sequences stand for … in GC…GCGATTGACAGCGTAGAATGAAGG
# [1] = system: RARb homodimer (NR concentration 270 nM)
# How it was run: (§1)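 Custom Agilent 4×180K protein-binding microarrays carried double-stranded probes. Their 34-nt variable regions held direct-repeat seeds, single-nucleotide variants, half-site ablations and random human genomic background sequences. Arrays were incubated 1 h with ligand-free nuclear receptor dimers in PBS pH 7.4, 2% milk, 0.02% Triton X-100, 1 mM DTT, 0.2 mg/mL BSA and 0.4 mg/ml salmon testes DNA. Antibodies against each partner (one per run) detected binding, and scanned fluorescence was regression-normalized. Binding z-scores use random background probes as reference.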
# [2] = system: RARg:RXRa (NR concentration 270 nM, RXRa partner concentration 90 nM)
# How it was run: as §1
# [3] = system: RARg homodimer (NR concentration 270 nM)
# How it was run: as §1
# [4] = system: RXRa DBDmut IVT, anti-RXR (DBD mutation: RXRa K156A/R161A, NR concentration 90 nM)
# How it was run: as §1
# [5] = system: RXRa homodimer (NR concentration 180 nM)
# How it was run: as §1
# [6] = system: THRa:RXRa (NR concentration 90 nM, RXRa partner concentration 90 nM)
# How it was run: as §1
# [7] = system: THRa homodimer (NR concentration 90 nM)
# How it was run: as §1
# [8] = system: VDR:RXRa (NR concentration 270 nM, RXRa partner concentration 90 nM)
# How it was run: as §1
# [9] = system: VDR homodimer (NR concentration 270 nM)
# How it was run: as §1
Sequence,PBM binding z-score [1],PBM binding z-score [2],PBM binding z-score [3],PBM binding z-score [4],PBM binding z-score [5],PBM binding z-score [6],PBM binding z-score [7],PBM binding z-score [8],PBM binding z-score [9]
TCATAAAGGTAAAGGTGAAAGTCGAACGATATGA,1.86,2.14,2.08,1.06,2.73,1.73,-0.454,0.948,0.0173
ACAGACGGGTGAGTGAAGGTAACTCAGCTGGACG,0.0268,-0.0676,0.0149,-0.71,0.204,1.45,-0.184,-0.422,-0.714
TCAGATAGGTAAACAGGTGAAAGTCCGTAAGTTA,0.841,0.678,0.219,1.48,1.01,0.664,0.307,0.923,0.407
TCTTGTAGATCAAACGTTAAGAAAGCCGAAGCCT,-0.779,-0.146,-0.238,0.749,0.138,-0.412,-0.567,0.359,-0.573
ACTAGCAGGCGAAGTTTGGGTCACTCAAACAAAG,1.48,0.795,0.54,-0.3,0.656,1.91,0.813,0.191,-0.246
TCACATAGGTAAAGGTGAAAGTCGAACGATATGA,1.65,1.65,1.26,1.26,2.34,1.44,-0.0581,1.32,-0.223
GCGACTGGGGCATGAGCAGGTTACCATAACTTAA,0.894,0.84,0.396,-0.489,0.385,0.664,-0.144,-0.262,-0.116
CCTGCTTGGTCATGGTCAGCTAATCTACAGTATG,0.424,0.464,0.774,0.252,0.162,-0.0915,-0.506,-0.22,-0.205
CCTGACGGGTCACGAGGTTATAGCACGACGAGCG,3.55,5.83,5.33,1.42,6.19,3.3,1.14,4.62,1.87
CCTACTGGGCCAAGGTCATTGTTCAGTCAAAGCA,3.27,3.46,2.71,1.59,2.91,3.45,2.72,3.15,3.17
CAGCCTAGGTCAGGGCCATTATAGGAGGAACGTT,2.66,3.08,4.01,0.265,1.84,2.07,0.505,0.399,-0.15
CCTGCTGGGCCATCAGGTCATTGATATCAACGTT,2.51,2.06,2.01,0.287,1.01,3.19,2.31,1.59,1.01
GTTAGCAGGCCATTTGGGTCACTCAATGACGGGC,1.8,1.15,1.5,0.133,0.847,1.79,0.575,0.985,0.779
TAGCCTAGGTCAGCTCGGGCCAGTATACGCTATA,2.59,3.06,4.25,-0.297,1.54,4.27,0.31,0.763,-0.788
CCGACTGGGGCAGAAAGGTTACTATACCATCCGG,1.91,1.26,1.23,-0.158,1.3,0.534,-0.377,0.555,-0.181
ACTAGCAGGCTAAGGGTCACTCAAGATTAGTCCG,3.89,3.88,3.65,0.904,4.18,2.6,-0.003,2.97,1.01
TATAGTTGGTCACGGAGGTCACACACGACGGGTA,4.58,4.81,4.72,-0.131,5.16,3.9,2.69,5.81,2.85
GCTCCGAGGACAAGGTCAGAGCTTTGTCCGTAGA,3.24,3.01,3.47,1.05,2.25,3.55,2.3,1.43,0.674
AGACCGAGGGCACGCTGAGTTGATAGCAGAGTAG,1.33,2.22,2.06,1.49,1.31,1.77,-0.237,2.21,1.75
CCTTACGGGTCACGAGGTTATCGCACGACGAGCG,4.01,6.31,5.55,1.96,7.47,3.72,1.12,5.31,2.04
CCGACTGGGGCGAGGTTACCATAACGCACAGCCA,0.887,0.854,0.545,-0.326,1.39,1.55,0.408,0.364,0.294
GCGACTGGGGCATCAGCAGATTACCATAACTTAA,0.257,-0.0173,0.481,0.186,-0.143,-0.135,-0.286,-0.562,-0.431
TTACCAAGGTGAGGGTCGTTGATCCCTCTGTAGA,0.945,0.785,0.443,-0.138,1.37,1.8,0.423,0.884,0.171
ACTAGCAGGACAAGGGTCACTCAAGATTAGTCCG,3.75,4.12,3.61,0.928,3.68,3.04,0.529,3.05,2.01
ACTATGAGTTGACTTAGGGCAACCGATACGACGC,1.06,1.07,1.2,1.49,0.819,2.22,0.414,1.16,1.26
TCTTGTAAATCAACAGGAGGTTAAGAAAGATCGA,0.787,0.681,0.518,1.04,1.11,0.911,-0.242,1.16,0.513
